As a reminder, the Inhibition is the drop in the measured response relative to a control, in per cent. Read a high Inhibition as a strong effect.

Common to all, as to type: functional
The test system of experiment [1] is Plasmodium falciparum. Nature of the experiment: GSK_TCMDC: Inhibition of Plasmodium falciparum 3D7 in whole red blood cells, using parasite LDH activity as an index of growth. Test compounds present at 2uM.
For experiment [2], the system named is Plasmodium falciparum. Nature of the experiment: GSK_TCMDC: Inhibition of Plasmodium falciparum Dd2 in whole red blood cells, using parasite LDH activity as an index of growth. Test compounds present at 2uM.
The subject of the next experiment is HepG2. The experiment in a line: GSK_TCMDC: Percent inhibition of human HepG2 cell line. Test compounds present at 10uM.

Regarding `Cc1nc2nc(N)nc(N)c2c(C)c1Cc1cccc(C(N)=O)c1.Cl`, the Inhibition in the experiment on Plasmodium falciparum [1] turned out to be 91%; in the experiment with Plasmodium falciparum [2], 0%; with HepG2 it was 59%.
On the same counts, the results for `COc1ccccc1C1CCN(C2CCC(NC(=O)c3cc4cc(C(C)C)ccc4[nH]3)CC2)CC1` (configuration not stated) are 100%, 98% and 100%.
In the case of `COc1ccc(CNCc2ccccc2)cc1-c1ccc(OC)c(S(=O)(=O)NCCN2CCCC2)c1.O=C(O)C(F)(F)F`, the Inhibition in the experiment on Plasmodium falciparum [1] is 100%; in the experiment with Plasmodium falciparum [2], 55%; with HepG2, 14%.
With `Cc1cc(N2CCOCC2)nc2ccc(NC(=O)c3cccc([N+](=O)[O-])c3)cc12`, the Inhibition worked out at 97% in the experiment on Plasmodium falciparum [1], 37% in the experiment on Plasmodium falciparum [2] and 0% with HepG2.
Take `CC1N=C(N)N=C(N)N1OCc1cccc2ccccc12` (configuration not stated): the Inhibition in the experiment with Plasmodium falciparum [1] was 93%; with Plasmodium falciparum [2] it was 4%; in the experiment with HepG2, 66%.
In the case of `Cc1cc2ccccc2c(CON2C(=N)N=C(N)NC2(C)C)c1C.Cl`, the Inhibition with Plasmodium falciparum [1] stood at 93%; in the experiment on Plasmodium falciparum [2], 31%; in the experiment on HepG2 it was 65%.
The like results for `O=C(/C=C/c1ccc(Cl)c(Cl)c1)NCCCCCN1CCC(NC(=O)Nc2ccc([N+](=O)[O-])cc2)CC1` were, in that order, 100%, 2% and 20%.
Turning to `CCCCC(CC)C(=O)C(NC(=O)[C@H](CSC(c1ccccc1)(c1ccccc1)c1ccccc1)NC(=O)OC(C)(C)C)C(=O)OC` (some centres not stated), the figures for the Inhibition in the experiment on Plasmodium falciparum [1], in the experiment on Plasmodium falciparum [2] and with HepG2 were 88%, 31% and 8%, respectively.
For the molecule `O=C(Nc1cccc(-c2ccc(-c3nc4cc(F)ccc4[nH]3)cc2)c1)Nc1ccc(F)c(F)c1F`, the results for the Inhibition in the experiment on Plasmodium falciparum [1], in the experiment with Plasmodium falciparum [2] and in the experiment with HepG2 were 98%, 98% and 53%, respectively.
Turning to `COc1ccc(OCC(O)CN(Cc2ccccc2OC)C(=O)Nc2ccc(Br)cc2)cc1` (configuration not stated), the Inhibition in the experiment with Plasmodium falciparum [1] is 97%; in the experiment with Plasmodium falciparum [2], 2%; with HepG2 it was 8%.
For `O=C(CN1CCC(NCc2cnc(-c3ccc(Cl)cc3)[nH]2)CC1)N1CCc2ccccc21`, the figures for the Inhibition in the experiment on Plasmodium falciparum [1], in the experiment on Plasmodium falciparum [2] and in the experiment on HepG2 were 100%, 5% and 11%, respectively.
Consider `CC(C)CCNCc1c(O)ccc2ccccc12`, for which the Inhibition in the experiment with Plasmodium falciparum [1] is listed as 95%; in the experiment with Plasmodium falciparum [2] it was 51%; in the experiment with HepG2, 9%.
Turning to `CC(C)CNCc1cccc(-c2cccc(CN(CCN(C)C)C(=O)Nc3ccccc3)c2)c1.O=C(O)C(F)(F)F`, the Inhibition with Plasmodium falciparum [1] is recorded as 99%; in the experiment with Plasmodium falciparum [2], 62%; in the experiment with HepG2, 34%.
The like results for `CC(C)NCc1cccc(-c2ccc(NS(=O)(=O)c3cccc4cccnc34)cc2)c1.O=C(O)C(F)(F)F` were, in that order, 90%, 10% and 21%.
Consider `Nc1nc(-c2ccccn2)nc(-n2nc(-c3cccc(C(F)(F)F)c3)cc2N)n1.O=C(O)C(F)(F)F`, for which the Inhibition is reported as 87% in the experiment with Plasmodium falciparum [1], 74% in the experiment on Plasmodium falciparum [2] and 14% in the experiment on HepG2.
For `CC(=O)Nc1cc(C(=O)Nc2cccc(-c3cccc(-c4nc5cccc(C)c5[nH]4)c3)c2)ccc1C`, the figures for the Inhibition in the experiment on Plasmodium falciparum [1], in the experiment on Plasmodium falciparum [2] and in the experiment with HepG2 were 100%, 62% and 25%, respectively.
Consider `Br.Cc1cc(C)c(CON2C(=N)N=C(N)NC2(C)C)cc1C`, for which the Inhibition is on record as 92% in the experiment on Plasmodium falciparum [1], 93% in the experiment with Plasmodium falciparum [2] and 65% with HepG2.
For `Br.CC1(C)NC(N)=NC(=N)N1OCCCOc1ccccc1Cl`, the values for the Inhibition in the experiment with Plasmodium falciparum [1], with Plasmodium falciparum [2] and with HepG2 were 96%, 94% and 64%, respectively.
`O=C(O)C(F)(F)F.OCCN1CCN(Cc2cccc(-c3ccc(-c4nc5cc(C(F)(F)F)ccc5[nH]4)cc3)c2)CC1`: the Inhibition in the experiment with Plasmodium falciparum [1] came to 100%; with Plasmodium falciparum [2] it was 85%; with HepG2, 19%.
As for `O=C(O)C(F)(F)F.O=[N+]([O-])c1cccc(CNCC2CCN(Cc3ccc4ccccc4c3)CC2)c1`, the Inhibition is given as 100% in the experiment on Plasmodium falciparum [1], 42% in the experiment with Plasmodium falciparum [2] and 18% in the experiment with HepG2.
On the same counts, the results for `Brc1ccc(Nc2nc(NCC3CCCO3)c3ccccc3n2)cc1` (configuration not stated) are 100%, 99% and 13%.
With `CC(Oc1ccc(NC(=O)c2cccs2)cc1)C(=O)c1ccc(Cl)cc1` (configuration not stated), the Inhibition in the experiment on Plasmodium falciparum [1] came out at 92%; in the experiment on Plasmodium falciparum [2] it was 83%; in the experiment on HepG2 it was 0%.
Regarding `O=C(NCCCCCCNCc1ccc(-c2ccccc2)cc1)Nc1ccc(Cl)c(Cl)c1`, the Inhibition with Plasmodium falciparum [1] worked out at 90%; in the experiment on Plasmodium falciparum [2], 2%; in the experiment on HepG2, 14%.
As for `Cc1cccc(OC2CCN(c3ncc(C(=O)NCCCN4CCCC4=O)cc3Cl)CC2)c1`, the Inhibition in the experiment on Plasmodium falciparum [1] was found to be 96%; with Plasmodium falciparum [2], 95%; in the experiment on HepG2, 7%.
`CN(C(=O)c1nn(-c2ccccn2)c2nccc(-c3cccs3)c12)C1CCCCC1`: the Inhibition with Plasmodium falciparum [1] amounted to 87%; in the experiment on Plasmodium falciparum [2], 1%; with HepG2 it was 4%.
Regarding `Cc1[nH]c(C)c(-c2ccc(-c3ccc(OC(F)(F)F)cc3)nc2)c(=O)c1Cl`, the Inhibition in the experiment on Plasmodium falciparum [1] was 95%; with Plasmodium falciparum [2], 95%; in the experiment on HepG2 it was 11%.
With `Cc1cccc(CNc2nc(C)cc(N[C@@H](Cc3ccccc3)C(=O)NCCc3ccccc3)n2)c1.O=C(O)C(F)(F)F`, the Inhibition in the experiment with Plasmodium falciparum [1] is 99%; with Plasmodium falciparum [2], 85%; in the experiment with HepG2, 24%.
For the molecule `CCOC(=O)c1ccc(N2CCN(c3cc(C)ccc3C)CC2)c(NC(=O)Nc2ccc(Cl)c(Cl)c2)c1`, the figures for the Inhibition in the experiment on Plasmodium falciparum [1], in the experiment on Plasmodium falciparum [2] and with HepG2 were 100%, 42% and 7%, respectively.
The like results for `Cl.c1ccc2c(C3CCN(CCCCOc4ccc5c(c4)CCN(CC4CC4)CC5)CC3)c[nH]c2c1` were, in that order, 99%, 97% and 74%.

For the origin of these results see ChEMBL document CHEMBL1157539, “Thousands of chemical starting points for antimalarial lead identification” (Nature, 2010).
